A selection: hits, their analogues and other compounds. The true share with any hit is near 21%.
CHX counter: Cycloheximide Counterscreen for Small Molecule Inhibitors of Shiga Toxin | hit rate 12% among 300,000 | cell reporter, cycloheximide protein synthesis inhibition counterscreen | max response, %; in the data active = max response mostly above about 13%, no sharp cut-off; inactive = mostly below about 14%; note: read at 38.3 µM for the half of the compounds with a filed dose; 0% is about no effect
Pf growth 96h: Primary qHTS for delayed death inhibitors of the malarial parasite plastid, 96 hour incubation. Potency, µM (series often up to 28.7 µM), for inactives: top-dose activity change, negative = inhibition, usual class: inhibitors. P. falciparum luciferase reporter growth, 96 h. hit rate 6.9% among 320,000. AID 504834, 2011; active = well fitted inhibition curve with a large enough effect; inconclusive = small, poorly fitted or top-dose-only effect, or another doubt; inactive = no such curve, though single readings can be large or run the other way; note: potency is the fitted concentration of half-maximal effect; % is set by controls: 0 for no effect and ±100 for the full control effect
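Parasite growth measured via integrated firefly luciferase reporter in P. falciparum. Infected erythrocytes at 2% hematocrit, 0.05% parasitemia final were treated 96 hours at 37 C under 5% CO2, and luminescence was read.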
SARS PLP yeast: qHTS of Yeast-based Assay for SARS-CoV PLP. hit rate 0.19% among 330,000. S. cerevisiae expressing SARS-CoV PLpro, growth rescue. Potency, µM (top dose mostly 32.9 µM), without a hit: at the highest dose activity, positive = growth rescue, hits mostly activators; note: potency is the fitted concentration of half-maximal effect; 0% is about no effect; nearly all actives have a fitted effect of over 55% in size
Pf growth 48h: Primary qHTS for delayed death inhibitors of the malarial parasite plastid, 48 hour incubation. P. falciparum luciferase growth in erythrocytes, 48 h. Potency, µM (titrated, usually from 28.7 µM), without a hit: at the top dose activity change, negative = inhibition, actives largely listed as inhibitors. hit rate 5.9% among 310,000; active = well fitted inhibition curve with a large enough effect; inconclusive = small, poorly fitted or top-dose-only effect, or another doubt; inactive = no such curve, though single readings can be large or run the other way; note: potency is the fitted concentration of half-maximal effect; % is set by controls: 0 for no effect and ±100 for the full control effect
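Compounds are pin-transferred into medium, infected erythrocytes (2% hematocrit, 0.1% parasitemia final) are added, and plates sit one parasite generation at 37 C in 5% CO2. Detection reagent is then added and luminescence measured.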
NS1 function inh: qHTS Assay for Inhibitors of Influenza NS1 Protein Function; Potency, µM (doses to about 46.1 µM), for the others: at the top dose activity, positive = more growth; hit rate 0.4% among 270,000; AID 2326, 2010; note: potency is the fitted concentration of half-maximal effect; actives are rising curves; nearly all actives have a fitted effect of over 50% in size
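Read-out: OD600 growth recovery of NS1-expressing budding yeast. Cells grown overnight at 30C in -URA glucose medium, washed, resuspended and diluted 1:100 in 2% galactose assay medium, pH 6.0. Same strain lacking NS1 served as positive control.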
Shiga inhibitor: A qHTS for Small Molecule Inhibitors of Shiga Toxin | Vero cells, Shiga toxin protein synthesis inhibition reporter | inhibition, % at 38.7 µM | hit rate 9.2% among 290,000; in the data active = inhibition mostly above about 28%, no sharp cut-off; inactive = mostly below about 43%; note: 0% is about no effect
Starred values were filed as active, the others as inactive; ? = inconclusive; / = no result shown; + = active, no number; [ ] = dose if it differs, or a comment. Unless noted, calls come from the whole dose curve.

SMILES | CHX counter | Pf growth 96h | SARS PLP yeast | Pf growth 48h | NS1 function inh | Shiga inhibitor
COc1ccc(N2C(=O)CC2(C#N)c2ccc(OCc3ccccc3)cc2)cc1 (configuration not stated) | -2 | -22% | 4% | 10% | 4% | -3
O=C(NCCN1CCNCC1)c1ccccn1 | 14 | -31% | 14% | 37% | -6% | 101*
CC(C)CC(=O)C[C@H](O)C(Cl)(Cl)Cl | / | / | / | / | -12% | /
Cc1cc(C)n(CC(O)Cn2c3ccc(Cl)cc3c3cc(Cl)ccc32)c(=O)n1 (configuration not stated) | -2 | / | -2% | ? | 25% | -18
CC1CCC2(CC1)NC(=O)N(NC(=O)CCc1c[nH]c3ccccc13)C2=O (configuration not stated) | / | 3% | -1% | 15% | / | /
Cc1nn(-c2ccccn2)c2c1C(c1c(F)cccc1Cl)C1=C(N2)c2ccccc2C1=O (configuration not stated) | -1 | 9.3µM* | 19% | 10µM* | -2% | -5
CCC/C=C(\CCC)C(NS(=O)(=O)c1ccc(C(F)(F)F)cc1)c1ccccc1 (configuration not stated) | 8 | 7.4µM* | -28% | 9.3µM* | -43% | 11
O=C(COC(=O)C12CC3CC(CC(Br)(C3)C1)C2)Nc1cccnc1Cl | 1 | 18% | 1% | 2% | -6% | 19
Cc1cccc(OCC(O)Cn2c(N3CCCCC3)nc3c2c(=O)n(C)c(=O)n3C)c1 (configuration not stated) | 1 | ? | 1% | ? | -2% | -7
NC(=O)COC(=O)c1ccccc1SCC(=O)NC1CCCCCC1 | 1 | -1% | 0% | 6% | / | -9
O=C1c2ccccc2NC(c2ccc(F)cc2)N1Cc1ccccc1 (configuration not stated) | 9 | 6% | -3% | ? | -3% | -7
CCOC(=O)c1c(C)nn(-c2ccc(NC(=O)c3cccs3)cc2)c1C | 17 | 3.3µM* | 1% | 15µM* | -17% | 35
Cc1ccc(NC(=O)/C=C/c2ccc3c(c2)OCO3)cc1S(=O)(=O)N1CCOCC1 | 13* | ? | 19% | -2% | -4% | 3
COc1ccccc1C(=O)Nc1ccc2c(c1)nc1n2CCN(Cc2ccccc2)C1 | -2 | ? | 0% | ? | / | 16
Cc1ccc(C(=O)Nc2cccc(C(F)(F)F)c2)cc1Nc1cncnc1 | 1 | 12µM* | -16% | 1% | ? | 8
S=C(NCc1ccncc1)Nc1cc(Cl)cc(Cl)c1 | 1 | 35% | 1% | 13µM* | -3% | -3
COc1ccc(C(=O)C[n+]2cccc(C)c2)cc1 | 8 | -25% | 5% | -12% | 4% | 35
N#Cc1nccnc1S(=O)(=O)c1cccs1 | -2 | -2% | -6% | 4% | -68% | 2
CCOC(=O)C1CCN(C(=S)Nc2cccc(C)c2)CC1 | 8 | 27% | -3% | -14% | 4% | -8
COc1ccc(CCN(C)C2CCCN(S(=O)(=O)c3ccc(C)cc3)C2)cc1OC (configuration not stated) | 2 | ? | 1% | ? | 15% | 21
C/C(=C/C(=O)O)C(=O)Nc1cccc(C(F)(F)F)c1 | -3 | 29% | 1% | 2% | / | 34
O=C(Nc1ccccc1)N(C1=NCCCCS1)c1ccccc1 | 24* | / | -1% | 36% | -18% | 56
O=C(NCc1ccco1)c1cccc2c1C(=O)c1ccc(/C=C/c3ccccc3)cc1S2(=O)=O | / | / | -5% | / | / | /
Cc1ccc(-c2onc3ccc(C(=O)O)cc23)cc1 | 92* | -3% | -2% | 306% | -34% | 180*
Cc1ccc(OCC(=O)Nc2ccc(S(=O)(=O)N3CCOCC3)cc2)c(Br)c1 | 1 | ? | 0% | 10µM* | -2% | -5
SMILES | CHX counter | Pf growth 96h | SARS PLP yeast | Pf growth 48h | NS1 function inh | Shiga inhibitor
COC(=O)N/N=C/c1ccc(-c2ccc(Cl)cc2Cl)o1 | 11* | 11% | -3% | -3% | -11% | 26
COc1ccc(C(CNC(=O)c2cc3c(s2)CCC(C)C3)N2CCCC2)cc1 (configuration not stated) | / | 4.1µM* | 3% | 9.3µM* | / | /
NC(=S)N/N=C\c1c[nH]c2ccccc12 | / | / | / | / | -1% | /
OC(CNCC1CCCO1)Cn1c2ccccc2c2ccccc21 (configuration not stated) | -2 | ? | 1% | 4.7µM* | -7% | -6
O=C(CSc1nc2ccccc2o1)NC(=O)NCc1ccccc1 | -3 | -3% | 0% | 20% | 0% | -12
Cc1ccc2cc(C(c3nnnn3C(C)(C)C)N3CCCC3)c(=O)[nH]c2c1C (configuration not stated) | 26 | / | 2% | 3.3µM* | 1% | -5
CC(C)Oc1cccc(C(=O)N/N=C/c2ccoc2)c1 | 49* | 11% | 14% | 38% | 4% | 61*
COc1ccccc1CCNC(=O)CCSc1nc(-c2ccco2)cc(C(F)(F)F)n1 | 1 | -1% | -11% | 8.3µM* | 11% | -5
CC(=O)c1csc(-c2ccccc2)n1 | 16* | 16% | -1% | 5% | 2% | 41*
CC(C)N1CCC(=NNC(=O)c2cccs2)CC1 | 46* | 23% | -1% | 17% | -4% | 114*
CCN1CCN(c2nc(Nc3ccc(NC(C)=O)cc3)nc(Nc3ccc(NC(C)=O)cc3)n2)CC1 | -3 | ? | -6% | ? | -3% | -3
COc1cc2c(cc1OC)C(c1ccc(Br)cc1)CC(=O)N2 (configuration not stated) | -3 | 5.2µM* | 6% | 8% | -4% | -7
CC(=O)Nc1ccc(C2=NN(c3ccccc3)C(c3ccccc3)C2)cc1 (configuration not stated) | 43* | 12µM* | -5% | 9.3µM* | 3% | 47*
CC12C(=O)N(c3ccc(C(=O)N4CCOCC4)cc3)C(=O)C1C1c3ccccc3C2c2ccccc21 (configuration not stated) | -1 | 18% | -16% | -12% | -5% | -4
CCn1c(CCc2ccccc2)n[nH]c1=S | -2 | 10µM* | 1% | 0% | 5% | 13
O=C1NC(=S)N/C1=C/c1cccc2ccccc12 | 29* | 0% | -1% | 30% | -2% | 89*
CN(C)CCCNC(=S)N(Cc1cccs1)Cc1cc2cc3c(cc2[nH]c1=O)OCCO3 | 0 | -8% | 0% | ? | 0% | -13
O=C1C(=O)N(c2ccccn2)C(c2ccc(F)cc2)/C1=C(/O)c1ccc(Br)cc1 (configuration not stated) | -4 | 47% | 4% | ? | 0% | /
Cc1nnc(SCC(=O)Nc2nsc(-c3ccccc3)n2)s1 | 15* | 7.4µM* | -6% | 26% | 3% | 30
O=Cc1cn(Cc2ccc([N+](=O)[O-])cc2)c2ccccc12 | -3 | 8% | -8% | 7% | ? | -16
N/C(=N\OC(=O)c1cccc(Br)c1)c1ccc([N+](=O)[O-])cc1 | -3 | 33% | -7% | 39% | -11% | 11
O=C(CN(c1ccccc1)S(=O)(=O)c1ccc(Cl)cc1)Nc1cccnc1 | -5 | 44% | -3% | 7% | -6% | -5
O=C(Nc1ccccc1)Nc1cccc(Cl)c1Cl | 37* | -33% | -62% | -19% | -31% | +
O=C1CCCCN1CCc1c[nH]c2ccccc12 | 25* | 152% | 10% | 108% | 9% | +
CN(CCc1ccccn1)c1ccc2c(c1)C(=O)c1ccccc1-2 | / | / | / | / | -31% | /

Compound activity: PubChem BioAssay, National Center for Advancing Translational Sciences (NCATS)
